Source: PubChem BioAssay AID485317 (Broad Institute, 2010)
Hit rate of the full screen: of about 290,000 compounds, about 11,000 (3.8%) were called active. For the sample, actives were picked, then their nearest neighbours and some compounds at random. Values without a mark were called inactive.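 How the source made its calls: active means mean replicate inhibition above about 79%, with every replicate also reaching it (limit read from the data); inconclusive means only one of the two criteria met; inactive means mean below limit and not every replicate reaching it.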

Target: FAD-linked sulfhydryl oxidase ALR (Homo sapiens) (UniProt P55789)
Assay: inhibitors of human ALR sulfhydryl oxidase, primary screen, biochemical, H2O2 detection, HRP-luminol luminescence, single point (AID 485317)
Details: purified ALR, DTT oxidation, stronger effect = higher value, concentration not given here

Chain of FAD-linked sulfhydryl oxidase ALR (Homo sapiens) (P55789 whole entry, looked up): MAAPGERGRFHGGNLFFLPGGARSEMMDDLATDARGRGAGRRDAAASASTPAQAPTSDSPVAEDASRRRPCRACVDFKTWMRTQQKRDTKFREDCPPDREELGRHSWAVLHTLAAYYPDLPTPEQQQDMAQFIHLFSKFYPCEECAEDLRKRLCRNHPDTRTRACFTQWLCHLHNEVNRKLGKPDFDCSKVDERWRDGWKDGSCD

Row | Compound | inhibition
1 | C=CCSc1nnc(N2C(=O)C(O)=C(C(=O)c3ccco3)C2c2ccc(F)cc2)s1 (configuration not stated) | 98% (active)
2 | O=C(CSC1=Nc2ccccc2C2=NC(c3ccccc3)C(=O)N12)NCC1CCCO1 (configuration not stated) | -17.3%
3 | O=C(COC(=O)c1c2c(nc3ccccc13)/C(=C\c1cccs1)CCC2)Nc1ccccc1Cl | -2.03%
4 | O=C(CNC(=O)Cc1ccccc1)N=Nc1c(O)[nH]c2ccc(Br)cc12 | 10.6%
5 | CCOC(=O)C1(O)CC(C)=NN1C(=O)c1cccc(Br)c1 (configuration not stated) | -4.22%
6 | O=C(NN1CCOCC1)c1cccc(F)c1 | -5.96%
7 | O=C(NNC(=O)c1ccco1)Nc1ccccc1 | 39.9%
8 | CS(=O)(=O)N1CCN=C1SCc1ccc(F)cc1 | 98.4% (active)
9 | CC1CCCCC12NC(=O)N(CC(=O)OCC(=O)NCc1ccc(F)cc1)C2=O (configuration not stated) | -8.04%
10 | COc1ccc(Cl)cc1CSc1ncn[nH]1 | 3.36%
11 | CC1(C)O[C@@H]2[C@H](O1)[C@@H](COS(=O)(=O)O)O[C@H]2n1ccc(=O)[nH]c1=O | -0.754%
12 | CN1c2ccc(C=O)c3c(C=O)ccc(c23)N(C)C1(C)C | 99.2% (active)
13 | COc1ccc(NC(=O)CCN2CCCC2)c(OC)c1 | -4.61%
14 | O=C(Nc1ccn(Cc2ccccc2F)n1)c1ccc(COc2ccc(Cl)cc2Cl)o1 | -9.12%
15 | CN1CCC(N(C)S(=O)(=O)c2ccc(NC(=O)c3cccc(C#N)c3)cc2)CC1 | -3.41%
16 | Cn1c(SCC(=O)N2CCOCC2)nnc1-c1ccc(NC(=O)c2ccccc2F)cc1 | -5.97%
17 | Cc1ccc(CSCC(=O)N(C)CC(=O)Nc2ccc(C)cc2)cc1 | -0.0315%
18 | O=C(Nc1ccn(Cc2ccccc2)n1)c1n[nH]c([N+](=O)[O-])c1Cl | 93.5% (active)
19 | Cc1ccccc1NC(=O)CSC1=NCCN1 | 99.1% (active)
20 | COc1cc(C2C(C(=O)c3cccs3)=C(O)C(=O)N2CCN2CCOCC2)ccc1OCCC(C)C (configuration not stated) | -0.637%
21 | CCCCOc1ccc(CSC(=N)N)cc1[N+](=O)[O-] | 99.9% (active)
22 | Cn1nnnc1SCC(=O)Nc1cccc(S(=O)(=O)N2CCCCC2)c1 | -1.39%

Row | Compound | inhibition
23 | C=CCSc1ccc(S(=O)(=O)N2CCN(C)CC2)cn1 | 0.831%
24 | Cc1c(NC(=O)CSc2nnc(-c3cccnc3)n2N)c(=O)n(-c2ccccc2)n1C | 1.09%
25 | Cc1ccc(S(=O)(=O)N2[C@@H](c3cccc4ccccc34)C(C(=O)O)=C[C@H]2C(C)(C)C)cc1 | 9.1%
26 | COc1ccc(-n2c(-c3ccc(OC)c(OC)c3)n[nH]c2=S)cc1 | 94% (active)
27 | COc1ccc(/C(C)=N/NC(=O)c2ccc3nc[nH]c3c2)cc1 | -6.54%
28 | O=C(NNc1ccccn1)c1ccc(Cl)nc1 | 91.6% (active)
29 | O=C(/C=C/Sc1ncn[nH]1)c1ccc(Cl)cc1 | 98.6% (active)
30 | O=C(CSc1nc2ccccc2c(=O)[nH]1)Nc1nc(-c2ccc(Br)cc2)cs1 | -3.23%
31 | CCc1noc(C)c1C(=O)Oc1ccc(N(C)S(=O)(=O)c2ccc(C)c(C)c2)cc1 | 22.1%
32 | O=C(NCC1CC1)c1onc(CSc2ccccc2)c1C(=O)NCC1CC1 | -11.1%
33 | CCOc1ccc(NC(=O)CN(C)C(=O)CCSc2ccc(F)cc2)cc1OCC | -3.71%
34 | CC(C)CC1NC(=O)c2cc(Cl)ccc2-n2c1nc1ccccc1c2=O (configuration not stated) | -5.03%
35 | COc1cc(/C=C(\C#N)c2nc3ccccc3[nH]2)ccc1O | 99% (active)
36 | C[C@@H]1CN([C@@H](C)CO)C(=O)c2cccc(NS(=O)(=O)c3ccc(F)cc3)c2O[C@H]1CN(C)C(=O)NC1CCCCC1 | -2.04%
37 | C=CC[C@H](CC(=O)NCCO)C(=O)N[C@@H](COC(=O)[C@@H](CC=C)Cc1ccc(F)cc1)Cc1c[nH]c2ccccc12 | 6.65%
38 | COc1ccc(C(c2nnnn2Cc2cccs2)N2CCN(c3ccccc3)CC2)cc1OC (configuration not stated) | 8.5%
39 | COc1ccc(C2NC(=O)c3ccccc3N2)cc1 (configuration not stated) | 0.0966%
40 | CC(C)(C)n1nc(Cc2cccc3ccccc23)c(C#N)c1N | -16.1%
41 | COc1ccc(C(=O)NC(=S)NNC(=O)CCc2ccccc2)cc1 | 24.8%
42 | Cc1cc(C)c(C)c(S(=O)(=O)N2CCN(C(=O)c3ccc4c(=O)n5c(nc4c3)CCC5)CC2)c1C | -2.44%
43 | Cc1ccc2c(CSc3nncs3)cc(=O)oc2c1 | -0.57%
44 | Cc1ccc(C2C3=C(Nc4[nH]n(-c5ccccc5)c(=O)c42)c2ccccc2C3=O)cc1 (configuration not stated) | 87.2% (active)

Row | Compound | inhibition
45 | CN(C)S(=O)(=O)c1cccc(NC(=O)COc2ccc3ccccc3c2)c1 | -11.4%
46 | CC(C#N)OC(=O)c1cccnc1SCC(=O)Nc1ccc2c(c1)OCO2 (configuration not stated) | -10.2%
47 | COc1ccc(NS(=O)(=O)c2cc(NC(=O)COc3ccccc3F)ccc2OC)cc1 | -2.82%
48 | CSc1ccc(NC(=O)/C=C/C(=O)O)cc1 | 0.113%
49 | C=CCC[C@@H](Cc1ccc(F)cc1)C(=O)OC[C@@H](C)NC(=O)[C@H](CC=C)CC(=O)N(CCO)Cc1ccccc1 | -10.3%
50 | CC(=O)c1ccc(S(=O)(=O)Nc2ccc(-c3ccc4nncn4n3)cc2)cc1 | -13.1%
51 | C/C(=N\Nc1ncc(Cl)cc1Cl)c1cccs1 | 0.466%
52 | O=C(CCc1nc(-c2ccccc2)no1)Nc1cccc(C(=O)NC2CC2)c1 | 28.1%
53 | CCOc1cc(-c2cc(-c3ccc(OC)cc3)nc(N)c2C#N)ccc1O | 41.9%
54 | CCCCNC(=O)Cn1nc(C)c(S(=O)(=O)N2CCOCC2)c1C | 3.23%
55 | Cc1ccc(C)c(OCCC(=O)Nc2cccc(S(=O)(=O)N3CCCC3)c2)c1 | -0.0535%
56 | COc1ccc(NC(=O)CN(C)C(=O)Cc2coc3cc(C)c(C)cc23)cc1 | 0.212%
57 | O=C(NCc1cccs1)c1ccc(CS(=O)Cc2ccccc2Cl)o1 (configuration not stated) | 21.5%
58 | CCCCN(C(=O)C1=NN(c2cc(C)ccc2C)C(=O)CC1)c1c(N)n(CCC)c(=O)[nH]c1=O | 0.0423%
59 | COc1ccc(C2=NOC(Cn3nc(C(=O)NCc4ccc5c(c4)OCO5)cc3-c3ccccc3)C2)cc1 (configuration not stated) | -0.145%
60 | Cc1ccc(Cl)cc1NC(=O)C1CCCN(c2cnccn2)C1 (configuration not stated) | -6.26%
61 | Cc1cccc(CSc2nc3c(c(=O)n2C)SCC3)c1 | 99% (active)
62 | Cn1c(CC(=O)NNC(=O)c2ccccc2F)nc2ccccc21 | -4.08%
63 | CCOC(=O)N1CCN(C(=O)c2ccc(S(=O)(=O)c3ccc(C)cc3)c(NC(C)=O)c2)CC1 | 4.26%
64 | O=C1NC(Cc2ccc(O)cc2)c2nc3ccc(Cl)cc3c(=O)n2-c2ccccc21 (configuration not stated) | 1.75%
65 | COc1ccc(C(=O)NC2CC(C)(C)Cc3c2cnn3-c2ccccc2)c(OC)c1 (configuration not stated) | 0.864%
66 | O=C(Nc1ccc2c(c1)OCCO2)C1CCCN(c2ncccn2)C1 (configuration not stated) | -3.09%

Row | Compound | inhibition
67 | O=C(CN1CCOc2ccccc21)N1CCC(Cc2ccccc2)CC1 | 98.1% (active)
68 | NS(=O)(=O)c1ccc(CCNC(=O)COC(=O)COc2cccc(C(F)(F)F)c2)cc1 | -3.46%
69 | Cc1cccc(NC(=O)CN2C(=O)c3ccccc3C2=O)c1C | 2.16%
70 | Cc1ccc(S(=O)(=O)N(C)c2ccc(OCC(=O)OCc3ccc(C#N)cc3)cc2)cc1 | 2.46%
71 | CN(C(=O)CN1C(=O)/C(=C/c2ccc(Cl)cc2)SC1=S)C1CCS(=O)(=O)C1 (configuration not stated) | -8.19%
72 | CC1=NN(c2ccc(Cl)c(C(=O)O)c2)C(=O)/C1=C/c1ccc(-c2ccccc2[N+](=O)[O-])o1 | 71.4%
73 | O=C1N=C(N2CCCC2)S/C1=C\c1cccc(Br)c1 | 8.82%
74 | CCOc1ccc2ccccc2c1/C=N/NC(=O)c1c(C)cc(C)[nH]c1=O | -4.32%
75 | Cc1cc(C)c2c(=O)[nH]c(SCC(=O)Nc3ccc(Br)cc3)nc2n1 | -7.51%
76 | COc1cccc(CC(=O)OCC(=O)NCc2ccc3c(c2)OCO3)c1 | -0.907%
77 | COc1ccc(S(=O)(=O)Nc2c(C)n(C)n(-c3ccccc3)c2=O)cc1 | -9.38%
78 | CCOc1ccc(C(=O)CCC(=O)Nc2ccncc2)cc1 | 2.23%
79 | O=S(=O)(c1cccc(-c2cn3ccccc3n2)c1)N1CCCC1 | 0.842%
80 | CCCCn1c(N)c(N(CCOC)C(=O)c2cccc(S(=O)(=O)N(C)c3ccccc3)c2)c(=O)[nH]c1=O | -2.15%
81 | CCOC(=O)[C@@H]1[C@H]2COc3ccc(Br)cc3[C@H]2N2C(=O)N(c3ccc(C)cc3)C(=O)[C@@]12C | -4.73%
82 | COc1ccc(OCC(=O)Nc2ccc(N3CCC(C)CC3)cc2)cc1 | 1.79%
83 | CCN(CC)c1ccc(NC(=O)C2CCC(CNc3c(N4CCCC4)c(=O)c3=O)CC2)c(C)c1 (configuration not stated) | 99.4% (active)
84 | Cc1ccc(C(=O)CNc2ccc(F)cc2)cc1 | -18.2%
85 | O=C(/C=C/c1ccccc1)Oc1coc(CSc2ncccn2)cc1=O | 97.4% (active)
86 | Cc1nc2ccc(C(=O)N/N=C/c3ccc(O)cc3)cc2[nH]1 | 99% (active)
87 | COc1ccc(C(=O)Nc2cccc(NC(=O)c3ccc(OC)cc3OC)n2)c(OC)c1 | -5.93%
